Lassa entry: Lassa virus entry inhibition; Lassa virus pseudotyped entry inhibition, cell-based qHTS; actives 4.1% (n = 18,000); Potency, µM (highest dose often 49.2 µM), for inactives: at the highest dose activity change, negative = inhibition, most hits filed as inhibitors; AID 720533
Marburg entry: Marburg virus entry inhibition. Marburg virus pseudotype entry/binding inhibition, cell-based. Potency, µM (doses to about 49.2 µM), for inactives: at the highest dose activity change, negative = inhibition, usual class: inhibitors. actives 6.5% (n = 18,000). AID 720532
An asterisk follows results filed as active; ? = inconclusive; · = no result shown; ! = not confirmed by another sample; [ ] = another dose, or the depositor's remark. A selection: hits, their analogues and other compounds. The true share with any hit is near 8%. Calls come from the whole dose curve; tested in HEK293 cells. % is set by controls: 0 for no effect and ±100 for the full control effect; potency is the fitted concentration of half-maximal effect.

SMILES	Lassa entry	Marburg entry
C=CCOC(=O)N[C@@H](c1cccc(OC)c1)[C@@H](C)C=CCC(=O)O	14.4%[8.59 µM]	6.7%[8.59 µM]
O=c1cc(-c2ccccc2Cl)oc2c(NS(=O)(=O)c3cc(Cl)cc(Cl)c3O)ccc(O)c12	10µM*	?
COc1ccc2c(c1)O[C@H](c1ccc3c(c1)OCO3)[C@@H](OC(=O)NS(=O)(=O)c1ccc(F)cc1)C2=O	2.7%	8.3%
COCC(=O)Nc1cc(C(=O)N2CCN(C)C(c3ccccc3)C2)c2c(c1)nc(-c1ccncc1)n2C (configuration not stated)	-4.5%	15.7%
C=C(C)CCCN1C=C(C(C)=O)C(c2ccccc2)NC1=O (configuration not stated)	0.3%[8.59 µM]	2.3%[8.59 µM]
CSCC[C@@H]1NC(=O)[C@@H](NC(=O)[C@H](CCCNC(=N)N)NC(=O)[C@H](CC(C)C)NC(=O)[C@H](CCSC)NC(=O)[C@H](CC(=O)O)NC(=O)[C@H](Cc2ccccc2)NC(=O)[C@@H](N)CC(=O)O)CSSC[C@@H](C(=O)N[C@@H](Cc2c[nH]c3ccccc23)C(=O)N[C@@H](CCC(N)=O)C(=O)N[C@H](C(=O)O)C(C)C)NC(=O)[C@@H]2CCCN2C(=O)[C@H](CCCNC(=N)N)NC(=O)[C@H](Cc2ccc(O)cc2)NC(=O)[C@H](C(C)C)NC(=O)[C@H](CCCNC(=N)N)NC(=O)CNC(=O)[C@H](CC(C)C)NC1=O	6.3%	7.1%
CCCCCCCC(=O)OCC(O)CO (configuration not stated)	0.5%	13.4%
COC(=O)[C@H](CC(C)C)NC(=O)c1ccc(NC[C@@H](N)CS)cc1-c1cccc2ccccc12	11.2µM*	11.2µM*
CN(C)c1ccc(C(=C2C=CC(=[N+](C)C)C=C2)c2ccc(N(C)C)cc2)cc1	1.78µM*	1.41µM*
C#CCCCON=C1C[C@@H](O)[C@H](O)[C@H]2[C@@H]3C(=O)N(Cc4ccccc4)C(=O)[C@@H]3CC[C@H]12	7.3%[8.59 µM]	11.0%[8.59 µM]
CCN1C(=NCc2ccc3c(c2)OCO3)NC(CCc2ccccc2)C(C(=O)OC)=C1C (configuration not stated)	48.8%[8.59 µM]	-29.8%[8.59 µM]
c1ccc(C(O[C@H]2CCCN(CCc3ccc4c(c3)OCO4)C2)c2ccccc2)cc1	-4.1%	?
C=C1C(=C/C=C2\CCC[C@]3(C)[C@@H]([C@H](C)/C=C/[C@@H](O)C4CC4)CC[C@@H]23)C[C@@H](O)C[C@@H]1O	14.1µM*	-24.8%
C=CCN1c2ccccc2[C@]23CCC(=O)N(CCCOC(C)C)C2=NC(C(=O)OC)=C(C(=O)OC)[C@H]13	-1.4%[8.59 µM]	-10.2%[8.59 µM]
O[C@@H](c1cc(C(F)(F)F)nc2c(C(F)(F)F)cccc12)[C@H]1CCCCN1	28.2µM*	10µM*
C=CCO[C@@H](Cn1ccnc1)c1ccc(Cl)cc1Cl	-0.8%[17.8 µM]	-4.7%[17.8 µM]
NS(=O)(=O)c1ccc(N=Nc2c(O)[nH]c3ccc(C(=O)NCCc4cnc[nH]4)cc23)cc1	?	28.8%
CC12C=CC(=O)C=C1CCC1C2=CCC2(C)C1CC[C@@H]2C(=O)CN1CCN(c2cc(N3CCCC3)nc(N3CCCC3)n2)CC1 (some centres not stated)	4.1%	17.8µM*!
COc1cc(CNCc2cc3ccc(F)cc3nc2N2CCOCC2)cc(OC)c1OC	-10.2%	-9.5%
C[C@H]1CCC/C=C/C2C[C@H](O)C[C@H]2[C@H](O)/C=C/C(=O)O1 (some centres not stated)	0.631µM*!	0.631µM*
CC#CCN1C(=O)NC(c2ccccc2)C(C(=O)OCC)=C1c1ccccc1 (configuration not stated)	-15.7%[8.59 µM]	7.0%[8.59 µM]
O=C1C2CC3CC1CC(O)(C3)C2	3.9%	10.5%
COC(=O)C1=C(C#N)NC(C)=C(C(=O)OC(C)C)C1c1cccc([N+](=O)[O-])c1 (configuration not stated)	-25.1%	?
CCOC(=O)CN1C(=O)NC(c2cccc(C(F)(F)F)c2)C(C(=O)OC)=C1C (configuration not stated)	-14.2%[8.59 µM]	-11.4%[8.59 µM]
CC(=O)Nc1cccc(C#Cc2cncnc2Nc2ccc(OCc3cccc(F)c3)c(Cl)c2)c1	·	12.5µM*
SMILES	Lassa entry	Marburg entry
CN1[C@@H]2CC[C@H]1CC(OC(=O)c1c[nH]c3ccccc13)C2 (some centres not stated)	?	20µM*!
Clc1ccc(COC(Cn2ccnc2)c2ccc(Cl)cc2Cl)cc1 (configuration not stated)	35.5µM*!	?
COc1ccccc1C=CC1=CC2(C)CC1(C)C(c1ccccc1OC)CC2=O (configuration not stated)	5.7%[8.59 µM]	-29.1%[8.59 µM]
COc1ccc([C@]23Cc4cc(OC)c(OC)cc4[C@H](O2)C2=C(CCCC2=O)O3)cc1	2.7%[8.59 µM]	6.0%[8.59 µM]
C[C@@H]1C[C@H]2CC(=O)N3[C@H](CC(=O)N2[C@H]1c1ccccc1)C[C@@H](C)[C@@H]3c1ccccc1	6.1%[8.59 µM]	15.2%[8.59 µM]
COC(=O)[C@@H]1C[C@@H](NC(=O)c2cccc3c(C)c(C)[nH]c23)CN1Cc1cccc2ccccc12	3.55µM*	1.78µM*
CN(CCc1ccc(Cl)c(Cl)c1)[C@H]1CCCC[C@H]1N1CCCC1	17.8µM*	6.31µM*
CC1=CC[C@@H](COc2ccccc2)O[C@@]2(C1)C(=O)N(Cc1ccc(Br)cc1)c1ccccc12	-24.6%[8.59 µM]	25.0%[8.59 µM]
Fc1cccc(COc2ccc(Nc3ncnc4sc(-c5ccco5)cc34)cc2Cl)c1	-15.3%	?
CC[C@H]1OC(=O)[C@H](C)[C@@H](O[C@H]2C[C@@](C)(OC)[C@@H](O)[C@H](C)O2)[C@H](C)[C@@H](O[C@@H]2O[C@H](C)C[C@H](N(C)C)[C@H]2O)[C@](C)(O)C[C@@H](C)[C@@H]2N[C@@H](COCCOC)O[C@@H]([C@H]2C)[C@]1(C)O	-1.4%	7.08µM*
CCc1nc(CN2CCOc3ccc(C(O)C4CCCCC4)cc3C2)c(C)[nH]1 (configuration not stated)	?	12.6µM*
CC(C)(C)NC[C@@H](O)COc1cccc2[nH]c(C#N)cc12	-3.5%	2.0%
CCCCC(=O)OCC(=O)[C@H]1[C@H](C)C[C@H]2[C@@H]3C[C@H](F)C4=CC(=O)C=C[C@]4(C)[C@@]3(F)[C@@H](O)C[C@@]21C	3.0%	-9.3%
O=C(NCC1CCC2(CCN(Cc3ccccc3O)CC2)O1)C1CCCO1 (configuration not stated)	-1.9%	-23.3%
CO[C@@H]1c2cc(F)ccc2C(=CCCOC(=O)CC=Cc2ccccc2)[C@H]1C	-5.1%[8.59 µM]	-24.4%[8.59 µM]
OCCCNCc1cc2ccc(F)cc2nc1N1CCN(c2cccc(Cl)c2)CC1	?	10µM*
COC1=C2C[C@H](C)C[C@H](OC)[C@H](O)[C@@H](C)/C=C(/C)[C@H](OC(N)=O)[C@@H](OC)/C=C\C=C(\C)C(=O)NC(=CC1=O)C2=O	5.3%	22.7%
NC(=O)c1ccc([N+](=O)[O-])cc1Cl	2.2%	9.3%
CN1CCC(=C2c3ccccc3Sc3ccccc32)CC1	?	3.98µM*
CCCC1COC(Cn2cncn2)(c2ccc(Cl)cc2Cl)O1 (configuration not stated)	12.6µM*	11.2µM*
CC1(C)CC(=O)C2=C(C1)O[C@@]1(c3ccsc3)Cc3cc(C#N)ccc3[C@H]2O1	8.8%[8.59 µM]	?
CN1CCN(CCc2ccc(Cl)c(Cl)c2)CC1	?	17.8µM*!
C[C@@H](ON=C1[C@H]2CCn3c(=O)n(-c4ccccc4)c(=O)n3[C@@H]2[C@H](O)[C@@H]2O[C@H]12)c1cn([C@@H]2COC[C@@H]2O)nn1	-18.6%[8.59 µM]	35.5%[8.59 µM]
CCCC[C@]12Cc3cc(OC)c(OC)cc3[C@H](O1)c1c(cc(-c3ccccc3)oc1=O)O2	3.1%[8.59 µM]	-24.8%[8.59 µM]
COCc1cc2cc3c(cc2c2c(C(=O)OC)c(C(=O)OC)c(C(=O)OC(C)(C)C)n12)OCO3	·	-26.9%[8.59 µM]
C[C@H]1CC[C@@H]2[C@@H](C)[C@H]3[C@H](C[C@H]4[C@@H]5CC=C6C[C@@H](O[C@]7(O[C@H]8O[C@@H](C)[C@@H](O)[C@@H](O)[C@@H]8O)C[C@@H](O[C@@H]8O[C@H](CO)[C@@H](O)[C@H](O)[C@@H]8O)[C@@H](O)[C@H](CO)O7)CC[C@]6(C)[C@H]5CC[C@@]34C)N2C1	14.1%[17.8 µM]	4.4%[17.8 µM]
Cc1ccc(NC(=O)c2ccoc2)cc1-c1ccc(C(=O)NCC2CC2)cc1	?	0.1%
